Mot1-301 SUMO – yeast Mot1-301 growth rescue at high temperature, primary screen, SUMOylation pathway inhibitor project, S. cerevisiae, ATP luminescence, 38.5C. S. cerevisiae Mot1-301 growth rescue; percent above DMSO median, 100 means doubled. growth rescue, % at 18.8 µM. hit rate 1% among 320,000;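 active means every valid replicate shows activation above 250% relative to neutral control wells; inactive means the rest, any valid replicate at or below 250%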;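 further: OY570 slx delta 5 strain wells were the positive control but not used for scaling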
ARNT TACC3 PPI – disruptors of ARNT/TACC3 protein interaction, primary screen, biochemical, AlphaScreen, single concentration; Transforming acidic coiled-coil-containing protein 3 (Homo sapiens), Q9Y6A5; hit rate 0.66% among 390,000; inhibition, % at 9.99 µM; AlphaScreen His-ARNT PAS-B/GST-TACC3 binding, luminescence; TACC3 fragment carries E629A point mutation;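 active means mean inhibition of replicates at least 50% and at least half of replicates each reaching 50%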;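 further: 0% = complete ARNT plus TACC3 wells and 100% = ARNT alone without TACC3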
A1 inh – caspase 3/7 activation in MEF A1-2A-BIM cells, primary screen, A1 inhibitor project, cell-based, luminescence, HTS; Caspase-Glo 3/7 luminescence, 3 h; percent of clofoctol response, vehicle zero; caspase activation, % (concentration not given with the values); hit rate 0.066% among 330,000;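 active means over half of replicate activation scores above 10%, or exactly half above 10 with the replicate mean above 10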
aDG glyco act – activators of alpha-DG glycosylation, primary screen, uHTS, Pro5-aDG cells, AlphaScreen; hit rate 0.22% among 360,000; activation, % at 10 µM; alpha-DG glycosylation AlphaScreen (IIH6); 0% Pro5, 100% B10-LARGE cell signal;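 active means activation of at least 8% versus controls, or a plate z-score of at least 8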;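 further: Pro5 are CHO cells carrying HIG-tagged alpha-DG that lacks glycosylation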
AI-2 QS modul – Vibrio harveyi AI-2 quorum sensing modulators, primary screen, JMH597 strain, luminescence/OD600 ratio; AID 2094, 2009; activity change, % at 7.5 µM; hit rate 0.4% among 300,000; Vibrio harveyi JMH597 AI-2 luminescence/OD600 ratio, 9 h; active compounds read low; strain lacks LuxN and CqsS sensors; 0 = neutral-control median; in the data active means activity change below about -75%, passing the limit was not always enough;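 further: luminescence divided by OD600 gain over 9 h not by final OD600 alone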
* marks the source's active call; other numbers are inactive results; ? = inconclusive; . = no result given; ! = a repeat was not active. Most compounds without a hit are left out; they make up all but 1.8% or so of the library.

SMILES | Mot1-301 SUMO | ARNT TACC3 PPI | A1 inh | aDG glyco act | AI-2 QS modul
O=C(Nc1nnc2n1CCS2)c1ccco1 | -7.7 | 45.3* | -0.7 | -0.5 | 17.9
COc1cccc(-c2coc3c(C)c4oc(=O)c(CCC(=O)O)c(C)c4cc23)c1 | -9.0 | 62.2* | 0.7 | 0.1 | 20.7
CCOC(=O)c1csc(NC(=O)c2ccc(S(=O)(=O)N(C)C)cc2)n1 | -17.9 | -15.5 | -0.5 | -0.2 | 11.4
COc1ccc(-n2c(SCC(=O)NCC3CCCO3)nc3c(c2=O)SCC3)cc1 (stereo unspecified) | -15.4 | 0.5 | -0.3 | 0.0 | 26.4
O=C(Cn1nc(C(F)(F)F)c2c1CCCCC2)N1CCOCC1 | -1.2 | -14.5 | -0.6 | 1.7 | -6.0
CCCN1C(=O)C(=O)N(CC(=O)c2cc(C)n(C3CC3)c2C)C1=O | 6.9 | 2.1 | 0.1 | -0.2 | .
COc1ccc(C(CNC(=O)c2cc(S(=O)(=O)NCc3ccccc3)ccc2C)N2CCOCC2)cc1 (stereo unspecified) | -13.1 | . | -0.4 | 0.6 | 37.2
O=C(NCCCn1ccnc1)/C(=C/c1ccc(F)cc1)NC(=O)c1ccccc1 | 9.4 | 62.2* | 0.0 | -0.1 | 10.7
O=C(Nc1nnc(C2=COCCO2)o1)c1ccc(Br)cc1 | -6.1 | 40.8 | -1.4 | -0.4 | ?
Cc1c(CCC(=O)N[C@@H](C)C(=O)O)c(=O)oc2cc3occ(-c4ccccc4)c3cc12 | -36.9 | 48.9* | 0.5 | -0.1 | 6.1
Cc1ccccc1C(=O)Oc1cccc(Nc2ncnc3ccccc23)c1 | . | 1.0 | 0.3 | 6.3* | 22.8
COc1ccc(Nc2nc3cc(C)ccc3cc2C#N)cc1 | -8.8 | -4.7 | 0.7 | 0.2 | 12.3
COc1cccc(N2CCN(c3ncnc4c3[nH]c3ccccc34)CC2C)c1 (stereo unspecified) | 522.7* | . | 0.2 | . | 33.6
Cc1n[nH]c(=S)n(NC(=O)CC(=O)Nn2c(=S)[nH]nc(C)c2=O)c1=O | -6.9 | 67.4* | 0.8 | 0.4 | 30.9
Cc1cc(C(=O)N/N=C/c2cc([N+](=O)[O-])ccc2O)c2ccccc2n1 | -2.6 | 75.9* | -0.3 | -0.3 | 50.0
CC(C)NC(=O)N(C)C[C@H]1Oc2ccc(NC(=O)Cc3ccccc3)cc2CC(=O)N([C@@H](C)CO)C[C@@H]1C | . | 0.2 | . | . | .
COc1ccc(OCC(=O)Nc2ccccc2C(=O)N2CCCC2)cc1 | -18.5 | 0.0 | -0.2 | -0.1 | 18.3
COc1ccc(CCNC(=O)CSc2nn3c(=O)c(C)nnc3s2)cc1OC | 4.3 | 17.4 | -0.2 | -0.2 | 17.4
Cc1ccc(S(=O)(=O)N(C)C[C@H]2OCCCC[C@@H](C)Oc3ccc(NC(=O)Nc4ccc(F)cc4)cc3C(=O)N([C@H](C)CO)C[C@@H]2C)cc1 | . | 11.3 | . | . | .
O=S(=O)(N[C@H]1CC[C@@H](CCn2cc(-c3cccc(F)c3)nn2)O[C@H]1CO)c1ccccc1 | . | 1.5 | . | . | .
C[C@H]1CN([C@@H](C)CO)C(=O)Cc2cc(NC(=O)C3CC3)ccc2O[C@H]1CN(C)Cc1ccc(Cl)c(Cl)c1 | . | 46.0* | . | . | .
O=C(N/N=C/c1cc(Cl)ccc1O)c1ccncc1 | 6.1 | 69.4* | 0.1 | 0.8 | ?
Cc1ccccc1CSc1nn2c(=O)c(C)nnc2s1 | -3.9 | 32.4 | 0.5 | 0.1 | 8.5
O=C(Cc1ccc([N+](=O)[O-])cc1)Nc1ccon1 | -5.4 | -6.6 | 1.1 | -0.1 | 16.2
COc1ccc(C(=O)NCc2ccc(-c3nc4ccccc4s3)cc2)cc1 | -3.2 | -5.1 | -0.8 | 0.2 | 24.9
SMILES | Mot1-301 SUMO | ARNT TACC3 PPI | A1 inh | aDG glyco act | AI-2 QS modul
CN1CCC(OC(c2ccccc2)c2ccccc2)CC1 | 320.7*! | -3.5 | -0.8 | 0.0 | 22.0
C[C@H](CO)N1C[C@H](C)[C@@H](CN(C)C(=O)Nc2ccc3c(c2)OCO3)Oc2ccc(N(C)C)cc2C1=O | . | 10.0* | . | . | .
O=C(/C=C/c1cccc(Cl)c1)NCc1ccncc1 | 0.0 | -2.1 | 0.5 | 0.1 | -43.5
COc1ccc(C(CC(=O)Nc2ccc(C)cn2)N2Cc3ccccc3C2=O)cc1 (stereo unspecified) | 0.9 | 34.6* | 0.7 | -0.2 | 22.5
CC1CCN(S(=O)(=O)c2ccc(C(=O)Nc3nnc(-c4ccncc4)o3)cc2)CC1 | -1.2 | . | -0.3 | 0.5 | 75.7
COc1ccccc1N1C(=O)c2cccc3c(Cl)ccc(c23)C1=O | 13.4 | -2.8 | 7.8* | 0.0 | 12.6
Nc1nnnn1CC(=O)N/N=C/c1cc([N+](=O)[O-])ccc1O | -12.3 | 66.9* | -0.2 | -0.2 | 38.4
c1ccc2c(Nc3nncs3)c3ccccc3nc2c1 | 313.9* | 0.9 | 0.7 | -0.1 | 22.0
COc1ccc(OCC(O)CN2CCN(Cc3ccc4c(c3)OCO4)CC2)cc1 (stereo unspecified) | 7.5 | 47.1* | -0.3 | -0.3 | 43.0
O=C(O)/C=C/c1cccc(NS(=O)(=O)c2ccccc2)c1 | 6.8 | -4.0 | 0.6 | -0.2 | -1.4
CCc1nnc(NC(=O)CCC(=O)NC2CCCc3ccccc32)s1 (stereo unspecified) | 104.9 | 17.8 | 0.6 | -0.2 | 0.3
CC(=O)c1cc2c(cc1NC(=O)c1ccccc1C)OCO2 | -2.2 | . | 0.1 | . | 9.9
CC(=O)OCC1OC(Sc2cccc3cccnc23)C(OC(C)=O)C(OC(C)=O)C1OC(C)=O (stereo unspecified) | 14.9 | 68.0* | 0.7 | 0.5 | 36.1
CN1CCN(c2nc3c(c(=O)n(C)c(=O)n3C)n2Cc2ccc(Cl)cc2)CC1 | 288.8* | 14.9 | -0.7 | 0.3 | -0.2
CCOCCCNC(=O)c1ccc(NC(=O)C2CCCO2)cc1 (stereo unspecified) | -15.0 | -2.7 | 0.3 | -0.1 | -8.6
COc1ccc(NC(=O)CCNS(=O)(=O)c2ccc3c(c2)c(=O)n(C)c(=O)n3C)cc1 | -5.7 | -1.0 | 0.5 | 0.0 | 33.3
COc1ccccc1CNC(=O)CSc1nc2c(oc3ccccc32)c(=O)n1CC1CCCO1 (stereo unspecified) | 1.6 | -0.9 | 0.8 | 0.3 | 10.2
CC(CCc1ccccc1)NC(=O)CCc1cn(C)c2ccccc12 (stereo unspecified) | 87.4 | -9.3 | -0.7 | 0.1 | 11.3
CC1C(=O)NN=C1C(=O)N/N=C\c1ccc(O)cc1O (stereo unspecified) | -3.2 | 78.9* | 1.0 | -0.3 | -18.1
Cc1ccc(-n2[nH]c(C)c(C=Nc3cc(C)ccn3)c2=O)cc1 | -20.9 | . | -6.4 | -0.5 | -14.0
Cc1nnc2sc(SCc3ccc(Br)cc3)nn2c1=O | 3.6 | -6.8 | 1.0 | -0.2 | 6.2
COc1ccccc1/C=N/NC(=O)CNC(=O)c1ccc(S(=O)(=O)N2CCCC2)cc1 | -15.6 | 6.6 | 1.2 | -0.2 | 9.2
OCC1(CCc2ccccc2)CCN(Cc2cnc(N3CCCC3)s2)CC1 | 8.2 | -8.6 | 0.4 | 0.1 | 0.3

Source: PubChem BioAssay (several laboratories)
